# From the supplement of paper PMC9023506
# Counter-ions that a name gives are not always drawn.
# Test system: Danio rerio larvae (5 dpf)
# Assay: habituation to 1-s acoustic pulses, difference vs DMSO (percentage points (treated minus DMSO)); higher = more of the behaviour than the DMSO vehicle control
# Settings: 10 µM; exposure time: 3 h pre-incubation + 3 h imaging
# Procedure: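 5-dpf wild-type zebrafish larvae were imaged in 96-well plates. They were treated with 190 Tocris FDA-approved drugs at 10 µM (1 µl/ml DMSO) for 3 h before and 3 h during imaging at 28.5 °C, 48 larvae per drug. Automated image analysis gave % time moving and optomotor responses. Values are drug group mean minus DMSO vehicle mean (n=844), in percentage points, for 10 behaviours.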
row,SMILES,habituation to 1-s acoustic pulses
1,Cc1ccc(-c2cc(C(F)(F)F)nn2-c2ccc(S(N)(=O)=O)cc2)cc1 [Celecoxib],-9.42
2,COc1c(C)c2c(c(O)c1C/C=C(\C)CCC(=O)OCCN1CCOCC1)C(=O)OC2 [Mycophenolate mofetil],0.172
3,CC#C[C@]1(O)CC[C@H]2[C@@H]3CCC4=CC(=O)CCC4=C3[C@@H](c3ccc(N(C)C)cc3)C[C@@]21C [Mifepristone],-0.152
4,C[C@@H](O[C@H]1OCCN(Cc2n[nH]c(=O)[nH]2)[C@H]1c1ccc(F)cc1)c1cc(C(F)(F)F)cc(C(F)(F)F)c1 [Aprepitant],0.23
5,N#C[C@@H]1C[C@@H]2C[C@@H]2N1C(=O)[C@@H](N)C12CC3CC(CC(O)(C3)C1)C2 [Saxagliptin hydrochloride],1.97
6,Brc1c(NC2=NCCN2)ccc2nccnc12,-5.95
7,Nc1cc(N2CCCCC2)nc(N)[n+]1[O-] [Minoxidil],5.2
8,COc1cc2nccc(Oc3ccc(NC(=O)C4(C(=O)Nc5ccc(F)cc5)CC4)cc3)c2cc1OC,-4.53
9,N#Cc1ccc2[nH]cc(CCCCN3CCN(c4ccc5oc(C(N)=O)cc5c4)CC3)c2c1 [Vilazodone hydrochloride],-3.73
10,C[C@H]1C[C@@H]2[C@H]([C@@H](O)C[C@@]3(C)[C@H]2CC[C@]3(O)C(=O)CO)[C@@]2(C)C=CC(=O)C=C12 [Methylprednisolone],-1.22
11,CC(=O)O[C@]1(C(C)=O)CC[C@H]2[C@@H]3C=C(C)C4=CC(=O)CC[C@]4(C)[C@H]3CC[C@@]21C [Megestrol Acetate],-2.13
12,Nc1ncn([C@@H]2O[C@H](CO)[C@@H](O)[C@H]2O)c(=O)n1 [5-Azacytidine],0.737
13,CCC(=O)O[C@]1(C(=O)SCF)[C@H](C)C[C@H]2[C@@H]3C[C@H](F)C4=CC(=O)C=C[C@]4(C)[C@@]3(F)[C@@H](O)C[C@@]21C [Fluticasone propionate],3.04
14,COCCc1ccc(OCC(O)CNC(C)C)cc1 (stereo not given) [Metoprolol tartrate],-3.95
15,CC(C)C(=O)OCC(=O)[C@@]12O[C@H](C3CCCCC3)O[C@@H]1C[C@H]1[C@@H]3CCC4=CC(=O)C=C[C@]4(C)[C@H]3[C@@H](O)C[C@@]12C [Ciclesonide],-1.43
16,COc1cc(Nc2c(C#N)cnc3cc(OCCCN4CCN(C)CC4)c(OC)cc23)c(Cl)cc1Cl [Bosutinib],0.4
17,Cc1nc(-c2ccc(OCC(C)C)c(C#N)c2)sc1C(=O)O [Febuxostat],-2.75
18,CC(C)COCC(CN(Cc1ccccc1)c1ccccc1)N1CCCC1 (stereo not given) [Bepridil hydrochloride],-6.51
19,CC(=O)Nc1ccc(O)cc1 [Acetaminophen],-1.9
20,Nc1nc(NC2CC2)c2ncn([C@H]3C=C[C@@H](CO)C3)c2n1 [Abacavir hemisulfate],3.08

row,SMILES,habituation to 1-s acoustic pulses
1,CC(=O)S[C@@H]1CC2=CC(=O)CC[C@]2(C)[C@H]2CC[C@@]3(C)[C@@H](CC[C@@]34CCC(=O)O4)[C@H]12 [Spironolactone],-0.287
2,CN(CCOc1ccc(NS(C)(=O)=O)cc1)CCc1ccc(NS(C)(=O)=O)cc1 [Dofetilide],5.42
3,CCCN(CCC)S(=O)(=O)c1ccc(C(=O)O)cc1 [Probenecid],4.24
4,CN(C)C(=N)NC(=N)N [Metformin hydrochloride],0.867
5,CC(C)c1nc(N(C)S(C)(=O)=O)nc(-c2ccc(F)cc2)c1/C=C/[C@@H](O)C[C@@H](O)CC(=O)O [Rosuvastatin calcium],0.315
6,COc1cc2ncnc(Nc3ccc(F)c(Cl)c3)c2cc1OCCCN1CCOCC1 [Iressa],0.91
7,CCOC(=O)[C@H](CCc1ccccc1)N[C@H]1CCc2ccccc2N(CC(=O)O)C1=O [Benazepril hydrochloride],3.08
8,OCc1cc(C(O)CNCCCCCCOCCCCc2ccccc2)ccc1O (stereo not given) [Salmeterol xinafoate],0.0601
9,Cc1cc2c(s1)Nc1ccccc1N=C2N1CCN(C)CC1 [Olanzapine],0.145
10,CC1(C)O[C@@H]2[C@@H](CO[C@@]3(COS(N)(=O)=O)OC(C)(C)O[C@@H]23)O1 [Topiramate],-3.26
11,COCCCOc1cc(C[C@@H](C[C@H](N)[C@@H](O)C[C@H](C(=O)NCC(C)(C)C(N)=O)C(C)C)C(C)C)ccc1OC [Aliskiren hemifumarate],7.12
12,COc1cc([C@@H]2c3cc4c(cc3[C@@H](O[C@@H]3O[C@@H]5CO[C@@H](C)O[C@H]5[C@H](O)[C@H]3O)[C@H]3COC(=O)[C@H]23)OCO4)cc(OC)c1O [Etoposide],0.485
13,CN1CC[C@@H](NC(=O)Nc2ccc(C#N)cc2)C[C@@H]1c1nc2ccccc2[nH]1,-0.957
14,CCOc1nc2cccc(C(=O)O)c2n1Cc1ccc(-c2ccccc2-c2nnn[nH]2)cc1 [Candesartan],4.86
15,Clc1ccccc1C(c1ccccc1)(c1ccccc1)n1ccnc1 [Clotrimazole],-1.97
16,NS(=O)(=O)c1cc2c(cc1Cl)NC(C1CC3C=CC1C3)NS2(=O)=O (stereo not given) [Cyclothiazide],2.19
17,Cc1c(-c2ccc(O)cc2)n(Cc2ccc(OCCN3CCCCCC3)cc2)c2ccc(O)cc12 [Bazedoxifene acetate],0.273
18,CC(=O)O[C@H]1C(=O)[C@@]2(C)[C@H]([C@H](OC(=O)c3ccccc3)[C@]3(O)C[C@H](OC(=O)[C@H](O)[C@@H](NC(=O)c4ccccc4)c4ccccc4)C(C)=C1C3(C)C)[C@]1(OC(C)=O)CO[C@@H]1C[C@@H]2O [Taxol],-2.74
19,CN(C)CCc1c[nH]c2ccc(Cn3cncn3)cc12 [Rizatriptan benzoate],-2.41
20,O=c1n(CCCN2CCN(c3cccc(Cl)c3)CC2)nc2ccccn12 [Trazodone hydrochloride],-10.7
